Holding throughout (experiment): DAPPL (digital affinity profiling via proximity ligation, sequencing); 10 mM Tris-HCl pH 7.5, 50 mM NaCl, 1 mM DTT, 4% glycerol, room temperature, 30 min; GST-TFs on glutathione beads, 16-mer random dsDNA library, 0.1% formaldehyde crosslink after washing; high values mean tight binding
Experiment [1] deals with T1, FEV (Homo sapiens, UniProt Q99581 1-238).
T1 sequence: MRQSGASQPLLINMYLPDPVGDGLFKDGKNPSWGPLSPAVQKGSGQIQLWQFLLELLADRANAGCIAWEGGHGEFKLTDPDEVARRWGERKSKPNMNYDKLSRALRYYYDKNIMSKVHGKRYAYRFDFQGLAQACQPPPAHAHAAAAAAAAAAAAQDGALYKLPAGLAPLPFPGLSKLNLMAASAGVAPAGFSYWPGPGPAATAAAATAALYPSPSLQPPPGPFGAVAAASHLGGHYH
Particulars: protein: recombinant; tags: N-terminal GST; dsDNA, one strand shown. Put shortly: (§1)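 After expression in yeast as GST fusions, human transcription factors were bound to glutathione beads, DNA-barcoded and mixed with a tag-only sample. The pools were incubated with 200 nmole of a 16-mer random double-stranded DNA library in Tris/NaCl/DTT/glycerol buffer (30 min, room temperature), washed and crosslinked with 0.1% formaldehyde. Proximity ligation with BsaI/T4 ligase ran for 1 h at 37 °C, before PCR amplification and sequencing on an Illumina NextSeq500. Binding signal is a hexamer's read frequency for a factor divided by its frequency for the tag-only sample.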

The target in experiment [2] is ETV5 (Homo sapiens, UniProt P41161 1-510). Particulars: protein: recombinant; tags: N-terminal GST; dsDNA, one strand shown. Put shortly:
as §1

Experiment [3] concerns the target HSF1 (Homo sapiens, UniProt Q00613 1-529). Particulars: protein: recombinant; tags: N-terminal GST; chain copies: 3; dsDNA, one strand shown. The method in brief: as §1
The target in experiment [4] is T2, SPIC (Homo sapiens, UniProt Q8N5J4 1-248).
T2 sequence: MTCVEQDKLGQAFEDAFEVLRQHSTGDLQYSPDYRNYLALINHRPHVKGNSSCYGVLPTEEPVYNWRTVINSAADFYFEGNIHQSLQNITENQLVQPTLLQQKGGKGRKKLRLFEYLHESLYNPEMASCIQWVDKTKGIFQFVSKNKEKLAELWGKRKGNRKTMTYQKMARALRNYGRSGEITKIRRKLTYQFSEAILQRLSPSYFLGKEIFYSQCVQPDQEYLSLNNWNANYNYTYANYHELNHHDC
Particulars: protein: recombinant; tags: N-terminal GST; dsDNA, one strand shown. Put shortly: as §1

The target in experiment [5] is ELF4 (Homo sapiens, UniProt Q99607 1-663). Particulars: protein: recombinant; tags: N-terminal GST; dsDNA, one strand shown. Put shortly:
as §1

The target in experiment [6] is T3, ELK4 (Homo sapiens, UniProt P28324-2 1-405).
T3 sequence: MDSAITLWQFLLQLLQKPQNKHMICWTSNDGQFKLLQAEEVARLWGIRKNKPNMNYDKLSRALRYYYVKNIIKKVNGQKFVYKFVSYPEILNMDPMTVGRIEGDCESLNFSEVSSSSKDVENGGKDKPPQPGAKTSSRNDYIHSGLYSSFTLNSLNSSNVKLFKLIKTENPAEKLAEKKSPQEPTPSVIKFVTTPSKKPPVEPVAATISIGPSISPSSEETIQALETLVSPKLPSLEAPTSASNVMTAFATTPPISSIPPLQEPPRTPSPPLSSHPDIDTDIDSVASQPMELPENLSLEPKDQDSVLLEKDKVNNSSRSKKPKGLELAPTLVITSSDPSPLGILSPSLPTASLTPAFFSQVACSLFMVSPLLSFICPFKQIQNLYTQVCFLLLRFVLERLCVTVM
Particulars: protein: recombinant; tags: N-terminal GST; dsDNA, one strand shown. The method in brief: as §1

Experiment [7] has as its target T4, ETV2 (Homo sapiens, UniProt O00321 1-342).
T4 sequence: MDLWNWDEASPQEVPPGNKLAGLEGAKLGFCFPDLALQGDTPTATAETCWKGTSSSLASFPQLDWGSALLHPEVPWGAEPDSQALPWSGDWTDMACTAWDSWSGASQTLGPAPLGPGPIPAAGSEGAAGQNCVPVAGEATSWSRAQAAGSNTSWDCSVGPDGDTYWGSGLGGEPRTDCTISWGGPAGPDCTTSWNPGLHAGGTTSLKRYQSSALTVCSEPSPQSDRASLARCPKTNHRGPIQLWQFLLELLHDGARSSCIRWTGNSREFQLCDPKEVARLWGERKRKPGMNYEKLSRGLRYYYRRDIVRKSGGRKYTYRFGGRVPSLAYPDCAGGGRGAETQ
Particulars: protein: recombinant; tags: N-terminal GST; dsDNA, one strand shown. Put shortly: as §1

Experiment [8] concerns the target T5, ELF3 (Homo sapiens, UniProt P78545 1-371).
T5 sequence: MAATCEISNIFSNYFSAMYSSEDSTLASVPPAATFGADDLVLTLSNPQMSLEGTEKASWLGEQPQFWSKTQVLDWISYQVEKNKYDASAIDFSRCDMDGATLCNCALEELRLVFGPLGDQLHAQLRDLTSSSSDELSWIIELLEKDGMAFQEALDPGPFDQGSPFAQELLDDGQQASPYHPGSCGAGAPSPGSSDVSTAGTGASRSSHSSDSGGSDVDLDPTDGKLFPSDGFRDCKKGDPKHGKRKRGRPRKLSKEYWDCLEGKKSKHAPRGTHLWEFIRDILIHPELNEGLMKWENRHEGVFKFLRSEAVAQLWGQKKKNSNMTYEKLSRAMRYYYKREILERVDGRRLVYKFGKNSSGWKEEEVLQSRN
Particulars: protein: recombinant; tags: N-terminal GST; dsDNA, one strand shown. Put shortly: as §1

In experiment [9] the target is CRX (Homo sapiens, UniProt O43186 1-299). Particulars: protein: recombinant; tags: N-terminal GST; dsDNA, one strand shown. Put shortly:
as §1

In experiment [10] the target is ETV1 (Homo sapiens, UniProt P50549 1-477). Particulars: protein: recombinant; tags: N-terminal GST; dsDNA, one strand shown. The method in brief:
as §1

The target in experiment [11] is T6, ERF (Homo sapiens, UniProt P50548 1-548).
T6 sequence: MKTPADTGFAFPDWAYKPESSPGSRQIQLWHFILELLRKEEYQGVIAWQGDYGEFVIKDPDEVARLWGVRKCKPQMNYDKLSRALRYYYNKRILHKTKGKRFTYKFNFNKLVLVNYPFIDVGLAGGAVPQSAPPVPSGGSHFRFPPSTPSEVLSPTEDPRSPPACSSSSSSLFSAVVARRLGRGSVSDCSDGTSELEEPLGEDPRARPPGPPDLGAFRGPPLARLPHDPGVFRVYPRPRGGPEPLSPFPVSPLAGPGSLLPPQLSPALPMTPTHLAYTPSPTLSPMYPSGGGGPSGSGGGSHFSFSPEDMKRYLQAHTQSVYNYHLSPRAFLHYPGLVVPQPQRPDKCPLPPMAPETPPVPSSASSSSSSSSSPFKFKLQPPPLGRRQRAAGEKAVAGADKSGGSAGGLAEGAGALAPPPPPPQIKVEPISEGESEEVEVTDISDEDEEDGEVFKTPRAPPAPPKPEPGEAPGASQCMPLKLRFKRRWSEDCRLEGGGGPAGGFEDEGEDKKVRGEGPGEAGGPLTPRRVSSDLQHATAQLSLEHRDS
Particulars: protein: recombinant; tags: N-terminal GST; dsDNA, one strand shown. The method in brief: as §1

For experiment [12], the target named is T7, ETV3L (Homo sapiens, UniProt Q6ZN32 1-361).
T7 sequence: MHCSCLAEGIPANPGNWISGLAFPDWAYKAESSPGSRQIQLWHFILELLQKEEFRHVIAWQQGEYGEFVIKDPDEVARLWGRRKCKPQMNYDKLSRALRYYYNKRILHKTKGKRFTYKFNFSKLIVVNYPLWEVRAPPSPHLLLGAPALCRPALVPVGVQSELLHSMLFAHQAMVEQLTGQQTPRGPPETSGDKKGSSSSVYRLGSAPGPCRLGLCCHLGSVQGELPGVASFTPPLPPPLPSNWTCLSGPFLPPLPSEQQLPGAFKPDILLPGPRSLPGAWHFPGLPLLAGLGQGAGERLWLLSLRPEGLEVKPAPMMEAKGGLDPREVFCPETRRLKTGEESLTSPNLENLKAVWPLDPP
Particulars: protein: recombinant; tags: N-terminal GST; dsDNA, one strand shown. Put shortly:
as §1

The target in experiment [13] is T8, ETS2 (Homo sapiens, UniProt P15036 1-469).
T8 sequence: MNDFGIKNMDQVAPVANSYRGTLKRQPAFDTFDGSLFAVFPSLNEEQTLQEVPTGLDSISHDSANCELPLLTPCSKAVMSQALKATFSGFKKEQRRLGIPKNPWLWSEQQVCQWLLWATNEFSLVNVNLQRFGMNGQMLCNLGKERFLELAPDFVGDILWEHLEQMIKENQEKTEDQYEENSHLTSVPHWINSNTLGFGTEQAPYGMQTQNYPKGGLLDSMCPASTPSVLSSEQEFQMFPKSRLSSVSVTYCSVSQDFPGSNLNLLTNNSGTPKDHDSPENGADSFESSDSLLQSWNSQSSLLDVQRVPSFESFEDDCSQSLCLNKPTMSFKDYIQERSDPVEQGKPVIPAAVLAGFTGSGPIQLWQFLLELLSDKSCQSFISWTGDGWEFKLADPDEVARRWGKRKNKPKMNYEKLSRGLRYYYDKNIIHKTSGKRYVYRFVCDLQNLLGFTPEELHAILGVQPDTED
Particulars: protein: recombinant; tags: N-terminal GST; dsDNA, one strand shown. The method in brief:
as §1

Experiment [14] concerns the target T9, SPDEF (Homo sapiens, UniProt O95238 1-335).
T9 sequence: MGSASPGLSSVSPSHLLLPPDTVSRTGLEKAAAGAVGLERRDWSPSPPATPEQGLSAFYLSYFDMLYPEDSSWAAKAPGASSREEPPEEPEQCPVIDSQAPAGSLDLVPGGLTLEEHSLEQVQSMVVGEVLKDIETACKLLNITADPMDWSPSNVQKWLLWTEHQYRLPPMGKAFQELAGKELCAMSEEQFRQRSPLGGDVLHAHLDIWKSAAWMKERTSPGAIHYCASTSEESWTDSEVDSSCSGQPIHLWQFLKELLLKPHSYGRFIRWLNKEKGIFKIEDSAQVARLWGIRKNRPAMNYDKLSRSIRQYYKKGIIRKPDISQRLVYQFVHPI
Particulars: protein: recombinant; tags: N-terminal GST; dsDNA, one strand shown. Put shortly:
as §1

The target of experiment [15] is T10, ETV7 (Homo sapiens, UniProt Q9Y603 1-341).
T10 sequence: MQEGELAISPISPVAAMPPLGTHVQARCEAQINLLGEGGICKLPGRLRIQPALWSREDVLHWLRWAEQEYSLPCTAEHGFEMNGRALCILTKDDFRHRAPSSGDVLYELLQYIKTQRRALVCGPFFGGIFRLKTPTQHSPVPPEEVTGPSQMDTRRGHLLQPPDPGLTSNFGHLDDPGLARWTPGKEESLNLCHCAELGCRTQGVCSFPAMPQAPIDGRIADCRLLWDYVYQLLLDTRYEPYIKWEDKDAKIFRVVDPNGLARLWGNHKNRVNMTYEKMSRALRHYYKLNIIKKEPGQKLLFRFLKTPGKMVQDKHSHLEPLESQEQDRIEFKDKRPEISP
Particulars: protein: recombinant; tags: N-terminal GST; dsDNA, one strand shown. Put shortly:
as §1

The target in experiment [16] is T11, ELF5 (Homo sapiens, UniProt Q9UKW6-2 1-255).
T11 sequence: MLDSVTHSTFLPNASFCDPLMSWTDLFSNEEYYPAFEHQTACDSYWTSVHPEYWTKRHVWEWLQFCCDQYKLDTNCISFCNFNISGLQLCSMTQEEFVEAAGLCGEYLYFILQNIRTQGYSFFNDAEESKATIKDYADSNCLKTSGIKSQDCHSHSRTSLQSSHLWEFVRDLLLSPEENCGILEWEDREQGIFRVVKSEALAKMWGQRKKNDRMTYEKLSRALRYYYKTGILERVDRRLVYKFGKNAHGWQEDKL
Particulars: protein: recombinant; tags: N-terminal GST; dsDNA, one strand shown. The method in brief:
as §1

The target in experiment [17] is T12, ETV3 (Homo sapiens, UniProt P41162-2 1-143).
T12 sequence: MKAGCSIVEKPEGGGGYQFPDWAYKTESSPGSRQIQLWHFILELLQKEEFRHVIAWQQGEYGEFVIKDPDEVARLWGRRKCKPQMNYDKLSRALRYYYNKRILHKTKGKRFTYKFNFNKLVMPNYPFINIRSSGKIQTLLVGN
Particulars: protein: recombinant; tags: N-terminal GST; dsDNA, one strand shown. The method in brief:
as §1

In experiment [18] the target is ETV6 (Homo sapiens, UniProt P41212 1-452). Particulars: protein: recombinant; tags: N-terminal GST; dsDNA, one strand shown. The method in brief: as §1
Chain of ETV6 (P41212 whole entry): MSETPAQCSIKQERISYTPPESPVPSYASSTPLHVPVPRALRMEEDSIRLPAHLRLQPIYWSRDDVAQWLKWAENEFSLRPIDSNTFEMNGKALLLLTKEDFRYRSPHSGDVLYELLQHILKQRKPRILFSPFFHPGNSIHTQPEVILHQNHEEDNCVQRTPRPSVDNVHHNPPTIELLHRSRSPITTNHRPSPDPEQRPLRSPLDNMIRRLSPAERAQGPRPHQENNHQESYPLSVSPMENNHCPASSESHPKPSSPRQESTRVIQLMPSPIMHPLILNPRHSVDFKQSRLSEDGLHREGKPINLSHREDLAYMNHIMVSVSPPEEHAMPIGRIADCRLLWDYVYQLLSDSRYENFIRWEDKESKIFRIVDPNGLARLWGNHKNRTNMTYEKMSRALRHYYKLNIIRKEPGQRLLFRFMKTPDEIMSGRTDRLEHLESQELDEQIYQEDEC

Chain of ETV5 (P41161 whole entry): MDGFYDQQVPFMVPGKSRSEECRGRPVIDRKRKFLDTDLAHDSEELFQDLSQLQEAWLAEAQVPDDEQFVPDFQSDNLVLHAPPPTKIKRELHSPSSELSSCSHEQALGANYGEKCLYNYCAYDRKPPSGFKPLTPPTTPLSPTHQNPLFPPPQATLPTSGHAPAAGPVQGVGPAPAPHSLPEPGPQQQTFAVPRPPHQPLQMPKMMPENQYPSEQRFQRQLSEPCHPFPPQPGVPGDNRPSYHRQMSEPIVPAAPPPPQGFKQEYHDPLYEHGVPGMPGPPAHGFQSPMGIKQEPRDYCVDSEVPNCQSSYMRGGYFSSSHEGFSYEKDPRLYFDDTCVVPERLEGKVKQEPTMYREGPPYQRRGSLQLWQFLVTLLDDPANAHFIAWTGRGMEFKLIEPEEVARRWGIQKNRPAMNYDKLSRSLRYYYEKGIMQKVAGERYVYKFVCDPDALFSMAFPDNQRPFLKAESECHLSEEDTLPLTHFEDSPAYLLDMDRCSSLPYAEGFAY
Chain of CRX (O43186 whole entry): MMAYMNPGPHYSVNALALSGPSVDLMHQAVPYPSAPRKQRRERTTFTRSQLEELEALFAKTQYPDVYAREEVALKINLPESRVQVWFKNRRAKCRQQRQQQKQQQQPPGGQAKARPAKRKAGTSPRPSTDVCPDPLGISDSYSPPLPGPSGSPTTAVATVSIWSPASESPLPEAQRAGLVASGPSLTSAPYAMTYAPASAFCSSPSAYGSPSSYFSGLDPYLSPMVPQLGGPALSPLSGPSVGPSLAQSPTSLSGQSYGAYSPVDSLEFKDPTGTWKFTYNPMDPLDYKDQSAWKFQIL
Chain of ELF4 (Q99607 whole entry): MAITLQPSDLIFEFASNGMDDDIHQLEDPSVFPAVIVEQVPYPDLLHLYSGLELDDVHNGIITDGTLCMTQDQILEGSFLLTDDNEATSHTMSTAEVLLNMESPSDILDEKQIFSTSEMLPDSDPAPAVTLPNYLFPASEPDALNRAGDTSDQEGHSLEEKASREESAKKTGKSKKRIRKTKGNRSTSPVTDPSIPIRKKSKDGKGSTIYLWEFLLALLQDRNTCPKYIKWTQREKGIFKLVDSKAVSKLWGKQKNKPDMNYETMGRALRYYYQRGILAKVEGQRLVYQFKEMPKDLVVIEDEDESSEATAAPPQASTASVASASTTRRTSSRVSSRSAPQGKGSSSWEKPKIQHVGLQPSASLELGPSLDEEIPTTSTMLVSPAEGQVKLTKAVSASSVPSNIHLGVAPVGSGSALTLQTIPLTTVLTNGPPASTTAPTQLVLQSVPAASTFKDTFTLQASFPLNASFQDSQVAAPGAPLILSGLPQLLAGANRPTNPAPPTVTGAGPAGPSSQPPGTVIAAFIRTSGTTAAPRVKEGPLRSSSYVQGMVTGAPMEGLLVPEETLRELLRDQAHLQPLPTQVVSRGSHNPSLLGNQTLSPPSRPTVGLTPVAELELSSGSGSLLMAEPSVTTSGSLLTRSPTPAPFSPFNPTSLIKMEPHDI
Chain of HSF1 (Q00613 whole entry): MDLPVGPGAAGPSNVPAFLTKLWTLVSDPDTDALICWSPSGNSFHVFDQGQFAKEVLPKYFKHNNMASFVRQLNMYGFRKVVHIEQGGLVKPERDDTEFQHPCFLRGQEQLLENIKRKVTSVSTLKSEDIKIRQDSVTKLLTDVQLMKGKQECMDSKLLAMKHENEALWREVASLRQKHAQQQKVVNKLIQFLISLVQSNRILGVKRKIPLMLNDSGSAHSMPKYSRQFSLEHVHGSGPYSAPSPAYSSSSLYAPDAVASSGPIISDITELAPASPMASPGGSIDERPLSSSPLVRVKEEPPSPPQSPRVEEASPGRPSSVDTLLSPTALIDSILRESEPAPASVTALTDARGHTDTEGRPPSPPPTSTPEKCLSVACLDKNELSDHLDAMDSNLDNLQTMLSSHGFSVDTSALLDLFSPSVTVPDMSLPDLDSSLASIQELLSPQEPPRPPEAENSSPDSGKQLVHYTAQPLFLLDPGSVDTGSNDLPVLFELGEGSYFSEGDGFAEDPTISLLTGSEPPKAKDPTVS
Chain of ETV1 (P50549 whole entry): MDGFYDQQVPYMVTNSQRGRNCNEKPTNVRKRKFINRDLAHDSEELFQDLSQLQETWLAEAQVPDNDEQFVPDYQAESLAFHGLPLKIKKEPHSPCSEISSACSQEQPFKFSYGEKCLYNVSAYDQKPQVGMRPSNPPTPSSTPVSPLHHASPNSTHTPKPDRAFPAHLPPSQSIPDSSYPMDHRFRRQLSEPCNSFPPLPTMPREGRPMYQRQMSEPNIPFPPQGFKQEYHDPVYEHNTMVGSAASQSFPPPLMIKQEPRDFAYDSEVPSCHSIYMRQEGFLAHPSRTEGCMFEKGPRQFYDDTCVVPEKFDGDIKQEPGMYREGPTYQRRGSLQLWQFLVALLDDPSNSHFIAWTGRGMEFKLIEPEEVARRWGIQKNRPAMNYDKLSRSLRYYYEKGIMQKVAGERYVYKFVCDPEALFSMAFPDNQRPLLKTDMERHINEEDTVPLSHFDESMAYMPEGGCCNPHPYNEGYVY

As to TCGCCC, the binding signal was 1.3 fold enrichment (6-mer frequency, TF over GST control) in experiment [1]; 1.24 fold enrichment (6-mer frequency, TF over GST control) in experiment [2]; 1.09 fold enrichment (6-mer frequency, TF over GST control) in experiment [3]; 1.49 fold enrichment (6-mer frequency, TF over GST control) in [4]; 1.23 fold enrichment (6-mer frequency, TF over GST control) in experiment [5]; 1.19 fold enrichment (6-mer frequency, TF over GST control) in [6]. Also, the binding signal in experiment [7] was 1.19 fold enrichment (6-mer frequency, TF over GST control); in [8], 1.22 fold enrichment (6-mer frequency, TF over GST control); in experiment [9], 1.07 fold enrichment (6-mer frequency, TF over GST control); in [10] it was 1.26 fold enrichment (6-mer frequency, TF over GST control); in [11] it was 1.32 fold enrichment (6-mer frequency, TF over GST control); in experiment [12] it was 1.34 fold enrichment (6-mer frequency, TF over GST control). The binding signal in [13] was 1.23 fold enrichment (6-mer frequency, TF over GST control); in experiment [14] it was 1.25 fold enrichment (6-mer frequency, TF over GST control); in experiment [15] it was 1.27 fold enrichment (6-mer frequency, TF over GST control); in experiment [16] it was 1.14 fold enrichment (6-mer frequency, TF over GST control); in [17], 1.21 fold enrichment (6-mer frequency, TF over GST control); in experiment [18] it was 1.23 fold enrichment (6-mer frequency, TF over GST control).

The values are drawn from paper PMC7862700, “An all-to-all approach to the identification of sequence-specific readers for epigenetic DNA modifications on cytosine”.
